# Test results reported in article PMC7862700, “An all-to-all approach to the identification of sequence-specific readers for epigenetic DNA modifications on cytosine”.
# How the values were obtained:
# Experiment in all cases: DAPPL (digital affinity profiling via proximity ligation, sequencing); 10 mM Tris-HCl pH 7.5, 50 mM NaCl, 1 mM DTT, 4% glycerol, room temperature, 30 min; GST-TFs on glutathione beads, 16-mer random dsDNA library, 0.1% formaldehyde crosslink after washing; high values mean tight binding
# FEV = molecular target: T1, FEV (Homo sapiens, UniProt Q99581 1-238); details: protein: recombinant; tags: N-terminal GST; dsDNA, one strand shown
# T1 sequence: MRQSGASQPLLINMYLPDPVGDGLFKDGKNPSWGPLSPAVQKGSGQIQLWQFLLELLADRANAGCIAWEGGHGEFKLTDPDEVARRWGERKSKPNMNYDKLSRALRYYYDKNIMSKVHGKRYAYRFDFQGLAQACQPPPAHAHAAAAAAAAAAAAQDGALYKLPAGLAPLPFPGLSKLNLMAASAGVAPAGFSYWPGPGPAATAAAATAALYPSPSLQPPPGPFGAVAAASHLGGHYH
# Summary of the method: (§1)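 Binding signal is each hexamer's read frequency for a factor divided by its frequency in the tag-only sample. The factors were GST-fused human transcription factors from yeast, captured on glutathione beads, DNA-barcoded and pooled with that sample. Pools were incubated with 200 nmole of a random double-stranded 16-mer DNA library in Tris/NaCl/DTT/glycerol buffer at room temperature for 30 min, then washed, crosslinked with 0.1% formaldehyde, proximity-ligated with BsaI/T4 ligase (1 h, 37 °C), PCR-amplified and sequenced on an Illumina NextSeq500.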
# ETV5 = ETV5 (Homo sapiens, UniProt P41161 1-510); details: protein: recombinant; tags: N-terminal GST; dsDNA, one strand shown
# Chain of ETV5 (P41161 whole entry): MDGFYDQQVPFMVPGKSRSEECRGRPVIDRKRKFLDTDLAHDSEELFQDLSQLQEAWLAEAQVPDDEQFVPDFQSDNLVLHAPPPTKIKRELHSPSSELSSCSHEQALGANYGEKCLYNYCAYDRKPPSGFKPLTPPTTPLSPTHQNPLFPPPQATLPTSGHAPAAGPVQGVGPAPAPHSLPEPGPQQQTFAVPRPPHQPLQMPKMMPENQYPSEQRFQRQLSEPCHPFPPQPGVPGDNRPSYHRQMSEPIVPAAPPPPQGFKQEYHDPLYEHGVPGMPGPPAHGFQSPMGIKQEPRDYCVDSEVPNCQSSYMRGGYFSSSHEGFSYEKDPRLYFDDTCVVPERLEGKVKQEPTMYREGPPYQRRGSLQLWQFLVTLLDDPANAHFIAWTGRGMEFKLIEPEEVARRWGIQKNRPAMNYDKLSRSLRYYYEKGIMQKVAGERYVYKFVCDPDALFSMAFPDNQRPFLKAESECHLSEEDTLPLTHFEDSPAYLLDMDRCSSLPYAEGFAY
# Summary of the method: as §1
# HSF1 = HSF1 (Homo sapiens, UniProt Q00613 1-529); details: protein: recombinant; tags: N-terminal GST; chain copies: 3; dsDNA, one strand shown
# Chain of HSF1 (Q00613 whole entry): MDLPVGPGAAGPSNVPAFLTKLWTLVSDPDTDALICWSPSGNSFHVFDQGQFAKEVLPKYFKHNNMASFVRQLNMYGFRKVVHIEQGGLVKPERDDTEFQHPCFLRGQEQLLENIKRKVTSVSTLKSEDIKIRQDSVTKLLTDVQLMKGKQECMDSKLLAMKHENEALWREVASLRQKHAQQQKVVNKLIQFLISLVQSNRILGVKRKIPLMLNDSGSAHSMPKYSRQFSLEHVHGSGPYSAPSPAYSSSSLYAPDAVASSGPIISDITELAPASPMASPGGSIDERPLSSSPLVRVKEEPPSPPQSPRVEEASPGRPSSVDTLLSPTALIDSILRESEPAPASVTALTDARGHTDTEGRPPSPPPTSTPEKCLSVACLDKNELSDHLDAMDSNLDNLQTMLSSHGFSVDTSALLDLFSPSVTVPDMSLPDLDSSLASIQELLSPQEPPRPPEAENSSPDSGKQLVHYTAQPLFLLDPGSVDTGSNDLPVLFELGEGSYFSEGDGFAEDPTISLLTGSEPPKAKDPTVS
# Summary of the method: as §1
# SPIC = molecular target: T2, SPIC (Homo sapiens, UniProt Q8N5J4 1-248); details: protein: recombinant; tags: N-terminal GST; dsDNA, one strand shown
# T2 sequence: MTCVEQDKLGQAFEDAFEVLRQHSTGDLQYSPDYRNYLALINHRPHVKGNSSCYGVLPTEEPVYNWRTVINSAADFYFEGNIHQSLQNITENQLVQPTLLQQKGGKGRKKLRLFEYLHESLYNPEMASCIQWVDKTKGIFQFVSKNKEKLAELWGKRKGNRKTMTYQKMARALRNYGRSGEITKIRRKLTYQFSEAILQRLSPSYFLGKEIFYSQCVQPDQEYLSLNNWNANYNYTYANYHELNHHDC
# Summary of the method: as §1
# ELF4 = ELF4 (Homo sapiens, UniProt Q99607 1-663); details: protein: recombinant; tags: N-terminal GST; dsDNA, one strand shown
# Chain of ELF4 (Q99607 whole entry): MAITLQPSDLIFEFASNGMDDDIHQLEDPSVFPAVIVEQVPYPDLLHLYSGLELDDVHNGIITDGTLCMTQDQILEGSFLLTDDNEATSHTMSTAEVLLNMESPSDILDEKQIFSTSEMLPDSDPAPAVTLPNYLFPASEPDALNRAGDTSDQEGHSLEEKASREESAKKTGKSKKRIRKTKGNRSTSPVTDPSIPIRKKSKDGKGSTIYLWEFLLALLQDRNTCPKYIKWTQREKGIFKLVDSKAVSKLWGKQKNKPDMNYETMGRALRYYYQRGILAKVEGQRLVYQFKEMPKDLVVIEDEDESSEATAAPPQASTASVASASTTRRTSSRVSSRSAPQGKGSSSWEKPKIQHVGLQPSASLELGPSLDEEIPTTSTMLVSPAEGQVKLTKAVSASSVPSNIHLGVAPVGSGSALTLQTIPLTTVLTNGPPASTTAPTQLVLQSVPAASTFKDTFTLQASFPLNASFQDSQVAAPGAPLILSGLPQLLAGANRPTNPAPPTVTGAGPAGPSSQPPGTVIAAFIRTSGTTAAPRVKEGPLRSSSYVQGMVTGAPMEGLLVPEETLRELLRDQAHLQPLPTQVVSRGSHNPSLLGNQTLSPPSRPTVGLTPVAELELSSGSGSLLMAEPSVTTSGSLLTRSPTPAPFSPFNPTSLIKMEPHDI
# Summary of the method: as §1
# ELK4 = molecular target: T3, ELK4 (Homo sapiens, UniProt P28324-2 1-405); details: protein: recombinant; tags: N-terminal GST; dsDNA, one strand shown
# T3 sequence: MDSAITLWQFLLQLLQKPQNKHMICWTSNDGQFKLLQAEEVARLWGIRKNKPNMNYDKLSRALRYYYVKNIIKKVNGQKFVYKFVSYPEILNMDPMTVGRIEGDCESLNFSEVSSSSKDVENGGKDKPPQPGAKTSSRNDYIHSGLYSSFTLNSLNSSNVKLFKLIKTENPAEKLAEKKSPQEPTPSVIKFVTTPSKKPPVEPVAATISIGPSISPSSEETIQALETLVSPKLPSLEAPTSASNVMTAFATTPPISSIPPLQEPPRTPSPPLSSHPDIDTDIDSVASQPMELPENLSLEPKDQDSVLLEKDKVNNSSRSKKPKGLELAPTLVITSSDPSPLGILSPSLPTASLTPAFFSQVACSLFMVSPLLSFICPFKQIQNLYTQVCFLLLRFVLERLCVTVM
# Summary of the method: as §1
# ETV2 = molecular target: T4, ETV2 (Homo sapiens, UniProt O00321 1-342); details: protein: recombinant; tags: N-terminal GST; dsDNA, one strand shown
# T4 sequence: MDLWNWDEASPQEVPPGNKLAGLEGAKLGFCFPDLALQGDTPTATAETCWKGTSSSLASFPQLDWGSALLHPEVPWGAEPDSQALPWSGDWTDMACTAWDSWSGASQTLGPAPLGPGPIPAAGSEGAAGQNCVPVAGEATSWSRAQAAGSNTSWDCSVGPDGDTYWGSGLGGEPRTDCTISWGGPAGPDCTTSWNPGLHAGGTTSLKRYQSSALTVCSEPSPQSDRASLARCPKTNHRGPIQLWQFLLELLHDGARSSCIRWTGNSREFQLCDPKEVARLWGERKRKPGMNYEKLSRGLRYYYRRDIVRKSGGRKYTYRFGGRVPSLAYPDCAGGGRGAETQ
# Summary of the method: as §1
# ELF3 = molecular target: T5, ELF3 (Homo sapiens, UniProt P78545 1-371); details: protein: recombinant; tags: N-terminal GST; dsDNA, one strand shown
# T5 sequence: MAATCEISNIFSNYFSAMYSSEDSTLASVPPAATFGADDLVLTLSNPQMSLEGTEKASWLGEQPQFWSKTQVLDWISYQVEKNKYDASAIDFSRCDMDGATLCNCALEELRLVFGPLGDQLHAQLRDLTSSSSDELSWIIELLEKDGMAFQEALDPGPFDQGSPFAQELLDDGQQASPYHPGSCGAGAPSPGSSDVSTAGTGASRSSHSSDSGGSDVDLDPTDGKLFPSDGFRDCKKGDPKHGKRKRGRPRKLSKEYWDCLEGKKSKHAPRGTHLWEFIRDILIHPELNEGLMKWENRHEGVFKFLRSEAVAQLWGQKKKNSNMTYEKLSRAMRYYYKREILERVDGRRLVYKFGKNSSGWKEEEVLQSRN
# Summary of the method: as §1
# CRX = CRX (Homo sapiens, UniProt O43186 1-299); details: protein: recombinant; tags: N-terminal GST; dsDNA, one strand shown
# Chain of CRX (O43186 whole entry): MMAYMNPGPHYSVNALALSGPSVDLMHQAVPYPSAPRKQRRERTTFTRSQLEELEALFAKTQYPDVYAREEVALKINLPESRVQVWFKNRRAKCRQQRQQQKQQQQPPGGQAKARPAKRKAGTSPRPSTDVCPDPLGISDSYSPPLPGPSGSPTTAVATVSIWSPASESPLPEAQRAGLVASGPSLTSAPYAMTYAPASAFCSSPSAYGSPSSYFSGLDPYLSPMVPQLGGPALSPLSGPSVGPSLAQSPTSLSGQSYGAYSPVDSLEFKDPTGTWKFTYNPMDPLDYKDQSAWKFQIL
# Summary of the method: as §1
# ETV1 = ETV1 (Homo sapiens, UniProt P50549 1-477); details: protein: recombinant; tags: N-terminal GST; dsDNA, one strand shown
# Chain of ETV1 (P50549 whole entry): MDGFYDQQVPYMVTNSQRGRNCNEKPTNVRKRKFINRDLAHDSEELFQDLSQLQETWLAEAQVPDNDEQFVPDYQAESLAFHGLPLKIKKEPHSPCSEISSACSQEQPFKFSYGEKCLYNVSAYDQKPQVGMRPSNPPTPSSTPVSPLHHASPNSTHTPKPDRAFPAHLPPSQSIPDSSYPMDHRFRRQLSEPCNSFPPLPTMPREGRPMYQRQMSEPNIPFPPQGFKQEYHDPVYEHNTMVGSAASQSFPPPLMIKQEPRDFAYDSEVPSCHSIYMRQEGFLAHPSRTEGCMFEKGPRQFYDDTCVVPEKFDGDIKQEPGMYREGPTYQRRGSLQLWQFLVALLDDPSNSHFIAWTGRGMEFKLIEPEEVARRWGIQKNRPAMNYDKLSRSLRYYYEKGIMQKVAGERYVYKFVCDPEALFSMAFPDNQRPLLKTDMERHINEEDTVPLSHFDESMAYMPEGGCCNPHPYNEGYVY
# Summary of the method: as §1
# ERF = molecular target: T6, ERF (Homo sapiens, UniProt P50548 1-548); details: protein: recombinant; tags: N-terminal GST; dsDNA, one strand shown
# T6 sequence: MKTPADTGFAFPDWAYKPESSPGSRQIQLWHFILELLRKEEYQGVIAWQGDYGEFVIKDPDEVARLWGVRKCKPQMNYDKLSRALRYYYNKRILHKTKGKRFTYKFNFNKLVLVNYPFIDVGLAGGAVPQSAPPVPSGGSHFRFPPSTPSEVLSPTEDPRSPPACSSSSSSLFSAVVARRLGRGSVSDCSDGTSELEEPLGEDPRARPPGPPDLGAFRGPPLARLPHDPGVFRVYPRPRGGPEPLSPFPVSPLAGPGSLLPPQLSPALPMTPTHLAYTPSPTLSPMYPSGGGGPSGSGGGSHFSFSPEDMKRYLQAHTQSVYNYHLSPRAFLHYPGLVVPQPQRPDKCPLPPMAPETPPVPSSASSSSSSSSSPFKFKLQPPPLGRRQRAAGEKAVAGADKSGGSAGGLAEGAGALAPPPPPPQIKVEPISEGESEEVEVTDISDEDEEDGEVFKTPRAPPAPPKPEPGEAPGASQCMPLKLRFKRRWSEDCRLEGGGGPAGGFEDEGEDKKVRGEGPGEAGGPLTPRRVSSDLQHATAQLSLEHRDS
# Summary of the method: as §1
# ETV3L = molecular target: T7, ETV3L (Homo sapiens, UniProt Q6ZN32 1-361); details: protein: recombinant; tags: N-terminal GST; dsDNA, one strand shown
# T7 sequence: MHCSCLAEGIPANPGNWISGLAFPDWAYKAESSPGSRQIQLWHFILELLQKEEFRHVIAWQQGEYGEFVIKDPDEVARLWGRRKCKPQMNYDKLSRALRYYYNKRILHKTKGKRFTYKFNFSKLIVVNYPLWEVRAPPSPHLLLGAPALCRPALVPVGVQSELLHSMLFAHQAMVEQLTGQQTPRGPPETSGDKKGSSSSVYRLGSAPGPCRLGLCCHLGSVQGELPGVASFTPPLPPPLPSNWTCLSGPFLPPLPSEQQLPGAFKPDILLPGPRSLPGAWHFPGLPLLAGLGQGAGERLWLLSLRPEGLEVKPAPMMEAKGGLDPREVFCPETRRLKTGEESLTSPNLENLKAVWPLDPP
# Summary of the method: as §1
# ETS2 = molecular target: T8, ETS2 (Homo sapiens, UniProt P15036 1-469); details: protein: recombinant; tags: N-terminal GST; dsDNA, one strand shown
# T8 sequence: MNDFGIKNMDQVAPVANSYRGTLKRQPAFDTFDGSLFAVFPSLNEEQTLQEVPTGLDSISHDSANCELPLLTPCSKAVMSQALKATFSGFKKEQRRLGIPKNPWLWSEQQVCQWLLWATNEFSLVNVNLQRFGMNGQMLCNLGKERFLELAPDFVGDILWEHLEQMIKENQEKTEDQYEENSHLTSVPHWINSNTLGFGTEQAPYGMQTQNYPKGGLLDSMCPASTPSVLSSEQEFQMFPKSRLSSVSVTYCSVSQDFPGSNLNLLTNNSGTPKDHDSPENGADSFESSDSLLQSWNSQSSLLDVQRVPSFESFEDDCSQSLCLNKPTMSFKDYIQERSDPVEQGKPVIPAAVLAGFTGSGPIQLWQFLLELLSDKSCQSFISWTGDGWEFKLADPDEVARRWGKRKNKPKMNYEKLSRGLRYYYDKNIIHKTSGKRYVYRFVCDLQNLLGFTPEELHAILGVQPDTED
# Summary of the method: as §1
# SPDEF = molecular target: T9, SPDEF (Homo sapiens, UniProt O95238 1-335); details: protein: recombinant; tags: N-terminal GST; dsDNA, one strand shown
# T9 sequence: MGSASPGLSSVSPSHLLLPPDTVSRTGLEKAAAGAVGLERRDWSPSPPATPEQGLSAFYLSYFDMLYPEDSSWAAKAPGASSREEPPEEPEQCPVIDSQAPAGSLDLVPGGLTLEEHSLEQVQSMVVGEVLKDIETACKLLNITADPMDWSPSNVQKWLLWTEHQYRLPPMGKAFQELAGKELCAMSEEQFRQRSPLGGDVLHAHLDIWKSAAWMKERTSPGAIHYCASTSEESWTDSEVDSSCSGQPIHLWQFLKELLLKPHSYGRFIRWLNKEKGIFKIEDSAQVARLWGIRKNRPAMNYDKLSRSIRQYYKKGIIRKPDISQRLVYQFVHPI
# Summary of the method: as §1
# ETV7 = molecular target: T10, ETV7 (Homo sapiens, UniProt Q9Y603 1-341); details: protein: recombinant; tags: N-terminal GST; dsDNA, one strand shown
# T10 sequence: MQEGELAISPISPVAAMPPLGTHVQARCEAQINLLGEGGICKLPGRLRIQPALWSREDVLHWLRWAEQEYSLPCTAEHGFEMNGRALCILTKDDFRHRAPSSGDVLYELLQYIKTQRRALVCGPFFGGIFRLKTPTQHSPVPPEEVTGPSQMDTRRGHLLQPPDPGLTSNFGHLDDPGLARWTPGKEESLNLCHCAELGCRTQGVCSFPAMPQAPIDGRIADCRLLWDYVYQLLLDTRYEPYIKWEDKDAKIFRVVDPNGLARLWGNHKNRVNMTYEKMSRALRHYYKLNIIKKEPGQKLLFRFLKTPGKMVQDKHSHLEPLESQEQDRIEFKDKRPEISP
# Summary of the method: as §1
# ELF5 = molecular target: T11, ELF5 (Homo sapiens, UniProt Q9UKW6-2 1-255); details: protein: recombinant; tags: N-terminal GST; dsDNA, one strand shown
# T11 sequence: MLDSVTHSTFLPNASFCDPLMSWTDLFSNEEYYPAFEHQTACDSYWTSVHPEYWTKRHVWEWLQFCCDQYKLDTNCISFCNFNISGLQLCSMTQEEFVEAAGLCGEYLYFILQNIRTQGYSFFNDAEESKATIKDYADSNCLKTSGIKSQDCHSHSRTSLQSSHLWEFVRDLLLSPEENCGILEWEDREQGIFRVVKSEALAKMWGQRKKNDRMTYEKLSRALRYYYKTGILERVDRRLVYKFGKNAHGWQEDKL
# Summary of the method: as §1
# ETV3 = molecular target: T12, ETV3 (Homo sapiens, UniProt P41162-2 1-143); details: protein: recombinant; tags: N-terminal GST; dsDNA, one strand shown
# T12 sequence: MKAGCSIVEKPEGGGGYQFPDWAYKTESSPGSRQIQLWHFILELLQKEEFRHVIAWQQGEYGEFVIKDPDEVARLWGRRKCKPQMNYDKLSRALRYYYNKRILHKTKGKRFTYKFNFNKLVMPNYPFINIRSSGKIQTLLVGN
# Summary of the method: as §1
# ETV6 = ETV6 (Homo sapiens, UniProt P41212 1-452); details: protein: recombinant; tags: N-terminal GST; dsDNA, one strand shown
# Chain of ETV6 (P41212 whole entry): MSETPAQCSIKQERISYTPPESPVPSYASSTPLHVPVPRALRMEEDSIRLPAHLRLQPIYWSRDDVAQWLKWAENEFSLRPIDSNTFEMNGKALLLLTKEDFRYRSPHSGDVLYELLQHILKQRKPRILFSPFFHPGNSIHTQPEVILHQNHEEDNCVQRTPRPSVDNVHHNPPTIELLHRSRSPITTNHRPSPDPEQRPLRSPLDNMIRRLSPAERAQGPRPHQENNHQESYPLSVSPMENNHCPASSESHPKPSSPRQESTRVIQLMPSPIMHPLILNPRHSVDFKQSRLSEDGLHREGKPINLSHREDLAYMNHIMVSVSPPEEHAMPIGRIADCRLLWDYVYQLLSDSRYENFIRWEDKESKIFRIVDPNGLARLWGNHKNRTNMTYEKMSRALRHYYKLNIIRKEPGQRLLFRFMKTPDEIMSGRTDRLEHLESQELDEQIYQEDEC
# Summary of the method: as §1
sequence,measurement,setting,value
TACCGA,binding signal,FEV,"1.11 fold enrichment (6-mer frequency, TF over GST control)"
same,binding signal,ETV5,"1.14 fold enrichment (6-mer frequency, TF over GST control)"
same,binding signal,HSF1,"1.21 fold enrichment (6-mer frequency, TF over GST control)"
same,binding signal,SPIC,"1.2 fold enrichment (6-mer frequency, TF over GST control)"
same,binding signal,ELF4,"1.18 fold enrichment (6-mer frequency, TF over GST control)"
same,binding signal,ELK4,"1.12 fold enrichment (6-mer frequency, TF over GST control)"
same,binding signal,ETV2,"1.04 fold enrichment (6-mer frequency, TF over GST control)"
same,binding signal,ELF3,"1.3 fold enrichment (6-mer frequency, TF over GST control)"
same,binding signal,CRX,"1.33 fold enrichment (6-mer frequency, TF over GST control)"
same,binding signal,ETV1,"1.24 fold enrichment (6-mer frequency, TF over GST control)"
same,binding signal,ERF,"1.05 fold enrichment (6-mer frequency, TF over GST control)"
same,binding signal,ETV3L,"1.13 fold enrichment (6-mer frequency, TF over GST control)"
same,binding signal,ETS2,"1.12 fold enrichment (6-mer frequency, TF over GST control)"
same,binding signal,SPDEF,"1.12 fold enrichment (6-mer frequency, TF over GST control)"
same,binding signal,ETV7,"1.01 fold enrichment (6-mer frequency, TF over GST control)"
same,binding signal,ELF5,"1.08 fold enrichment (6-mer frequency, TF over GST control)"
same,binding signal,ETV3,"1.09 fold enrichment (6-mer frequency, TF over GST control)"
same,binding signal,ETV6,"1.09 fold enrichment (6-mer frequency, TF over GST control)"
